Data published in PubChem BioAssay (Tox21).
Results filed as inconclusive are left out. Active and inactive are the calls of the source. Unless noted, the call rests on the fitted dose curve; in most records, active means well fitted curve in the direction sought with a large enough effect in the repeat runs; inconclusive means weak or mixed curves; inactive means no such curve, though single readings can be large; an effect the other way counts as inactive or inconclusive.

How the values were obtained:
[1] = qHTS RealTime-Glo MT Cell Viability Assay in HEK293 cells - 0 hour (AID 1224880); further: top concentration of the series differs between compounds; nearly all actives have a fitted effect of over 45% in size
Summary of the method: (§1)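 HEK293 + NanoLuc + prosubstrate, 600 cells/well; 5 h, 37 C/5% CO2; compound 23 nL in DMSO by pintool; 37 C; luminescence read at 0, 8, 16, 24, 32 and 40 h time points.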

[2] = A CellTox Green Cytotoxicity Assay to monitor cytotoxicity in HepG2 cells - 0 hour (AID 1224882); further: nearly all actives have a fitted effect of over 35% in size
Summary of the method: (§2)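 Measurements at 0, 8, 16, 24, 32 and 40 h of treatment captured CellTox Green fluorescence in HepG2 cells that had been co-plated with reagent and preincubated 5 h at 37 C/5% CO2.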

[3] = A CellTox Green Cytotoxicity Assay to monitor cytotoxicity in HepG2 cells - 32 hour (AID 1224883); further: nearly all actives have a fitted effect of over 50% in size
Summary of the method: as §2

[4] = A CellTox Green Cytotoxicity Assay to monitor cytotoxicity in HEK293 cells - 8 hour (AID 1224884); further: nearly all actives have a fitted effect of over 35% in size
Summary of the method: (§3)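 Tox21 screen in HEK293: membrane-impermeant cyanine dye fluoresces on binding dead-cell DNA; compound pinned 5 h post-seeding, plates held at 37 C, signal read repeatedly through 40 h.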

[5] = qHTS RealTime-Glo MT Cell Viability Assay in HepG2 cells - 16 hour (AID 1224885); further: nearly all actives have a fitted effect of over 50% in size
Summary of the method: (§4)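 Real-time, nonlytic viability: 600 HepG2 cells/well mixed with NanoLuc enzyme plus prosubstrate; 5 h settle, compound (DMSO) added by pintool; luminescence monitored over 40 h at 37 C.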

[6] = qHTS RealTime-Glo MT Cell Viability Assay in HEK293 cells - 24 hour (AID 1224886); further: top concentration of the series differs between compounds; nearly all actives have a fitted effect of over 50% in size
Summary of the method: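 Cells + reagent dispensed (600 cells/well, HEK293) → 5 h at 37 C/5% CO2 → 23 nL compound in DMSO pinned → 40 h at 37 C → luminescence read at 0, 8, 16, 24, 32, 40 h.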

[7] = qHTS RealTime-Glo MT Cell Viability Assay in HEK293 cells - 8 hour (AID 1224887); further: top concentration of the series differs between compounds; nearly all actives have a fitted effect of over 50% in size
Summary of the method: as §1

[8] = A CellTox Green Cytotoxicity Assay to monitor cytotoxicity in HEK293 cells - 16 hour (AID 1224888); further: nearly all actives have a fitted effect of over 35% in size
Summary of the method: as §3

[9] = qHTS RealTime-Glo MT Cell Viability Assay in HepG2 cells - 0 hour (AID 1224889); further: nearly all actives have a fitted effect of over 50% in size
Summary of the method: as §4

[10] = A CellTox Green Cytotoxicity Assay to monitor cytotoxicity in HepG2 cells - 8 hour (AID 1224890); further: nearly all actives have a fitted effect of over 45% in size
Summary of the method: as §2

[11] = qHTS assay to identify small molecule antagonists of the estrogen receptor alpha (ER-alpha) signaling pathway using the BG1 cell line in the presence of 0.1 nM 17-beta-estradiol - cell viability counter screen (AID 1259241); further: nearly all actives have a fitted effect of over 40% in size
Summary of the method: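 Estradiol-stimulated (0.1 nM) VM7Luc4E2 cells exposed to compounds 22 hr; viability measured by fluorescence of cleaved CellTiter-Fluor substrate after 30 min.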

[12] = qHTS assay to identify small molecule antagonists of the androgen receptor (AR) signaling pathway using the MDA cell line in the presence of 0.5 nM R1881 - cell viability counter screen (AID 1259242); further: nearly all actives have a fitted effect of over 45% in size
Summary of the method: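 Concentration-response screen of compounds for toxicity in MDA-kb2 reporter cells: 16 hr at 37C with 0.5 nM R1881, endpoint live-cell protease fluorescence measured in the reporter wells.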

[13] = qHTS assay to identify small molecule phospholipidosis (PLD) inducers (AID 1259344; active means well fitted curve in the direction sought with a large enough effect; an effect the other way counts as inactive or inconclusive)
Summary of the method: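 Image-based: LipidTOX Red pit count/intensity per well and per cell; HepG2, 24 h compound at 37 C, PFA fixation, Hoechst counterstain.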

[14] = qHTS assay to identify small molecule HDAC inhibitors - cell viability counter screen (AID 1259365)
Summary of the method: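 After overnight seeding at 1,500 cells per well, wild-type HCT-116 cultures took up compounds in DMSO for 2hr at 37 C. Viable cell content came from luminescence with CellTiter-Glo.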

[15] = qHTS assay to identify small molecule agonists of the sonic hedgehog signaling (Shh) pathway - cell viability counter screen (AID 1259366); further: nearly all actives have a fitted effect of over 50% in size
Summary of the method: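 Same-well cytotoxicity read. Gli1-Luc reporter 3T3 cells; compounds 24hr, 37C/5% CO2; CellTiter-Fluor fluorescence.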

[16] = qHTS assay to identify small molecule antagonists of the sonic hedgehog signaling (Shh) pathway - cell viability counter screen (AID 1259367); further: nearly all actives have a fitted effect of over 55% in size
Summary of the method: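 Tox21 library chemicals were tested on a Gli1-Luc NIH/3T3 clone (2,000 cells/well) stimulated by conditioned medium; viability was quantified as fluorescence from CellTiter-Fluor reagent added at 23 hr.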

[17] = A CellTox Green Cytotoxicity Assay to monitor cytotoxicity in HEK293 cells - 32 hour (AID 1224881); further: nearly all actives have a fitted effect of over 40% in size
Summary of the method: as §3

[18] = molecular target: Estrogen receptor (Homo sapiens) (UniProt P03372); assay: qHTS assay to identify small molecule antagonists of the estrogen receptor alpha (ER-alpha) signaling pathway using the BG1 cell line in the presence of 0.1 nM 17-beta-estradiol (AID 1259244); further: nearly all actives have a fitted effect of over 50% in size
Summary of the method: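 Compounds were tested against 0.1 nM (final) 17beta-estradiol in VM7Luc4E2 cells, which express full-length ER-alpha and an ERE-luciferase reporter; luminescence was recorded following 22 h exposure.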

[19] = qHTS assay to identify small molecule HDAC inhibitors (AID 1259364);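 further: wild-type HCT-116 cells with endogenous class I/II HDAC activity; top concentration of the series differs between compounds; nearly all actives have a fitted effect of over 45% in size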
Summary of the method: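 Screening used wild-type human colon HCT-116 cells incubated overnight, dosed with compounds for 2 hours, and assayed with a homogeneous luminogenic HDAC I/II reagent for 30 minutes at room temperature.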

[20] = molecular target: Androgen receptor (Homo sapiens) (UniProt P10275); assay: qHTS assay to identify small molecule antagonists of the androgen receptor (AR) signaling pathway using the MDA cell line in the presence of 0.5 nM R1881 (AID 1259243); further: nearly all actives have a fitted effect of over 50% in size
Summary of the method: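 With R1881 held at 0.5 nM (final), compound effects on MMTV-luciferase expression in MDA-kb2 cells were scored by luminescence after a 16 hr, 37C incubation.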

Measured: Potency

Sequence of Estrogen receptor (Homo sapiens) (P03372 whole entry, looked up): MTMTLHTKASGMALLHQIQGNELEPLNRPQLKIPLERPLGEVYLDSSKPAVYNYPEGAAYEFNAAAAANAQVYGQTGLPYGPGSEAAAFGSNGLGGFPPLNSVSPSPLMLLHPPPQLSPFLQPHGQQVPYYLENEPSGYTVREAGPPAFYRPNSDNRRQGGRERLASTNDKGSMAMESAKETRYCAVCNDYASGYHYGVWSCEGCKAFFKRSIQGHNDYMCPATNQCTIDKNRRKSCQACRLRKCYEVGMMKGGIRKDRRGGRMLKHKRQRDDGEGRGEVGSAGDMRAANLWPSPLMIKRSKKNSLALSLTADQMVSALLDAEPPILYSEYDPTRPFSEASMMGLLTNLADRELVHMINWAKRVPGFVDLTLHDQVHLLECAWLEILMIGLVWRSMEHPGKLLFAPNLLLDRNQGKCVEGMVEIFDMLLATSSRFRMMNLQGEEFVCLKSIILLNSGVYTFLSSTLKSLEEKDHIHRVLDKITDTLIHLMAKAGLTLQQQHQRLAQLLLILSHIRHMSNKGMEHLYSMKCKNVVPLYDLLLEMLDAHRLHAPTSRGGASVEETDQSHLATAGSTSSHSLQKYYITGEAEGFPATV
Sequence of Androgen receptor (Homo sapiens) (P10275 whole entry, looked up): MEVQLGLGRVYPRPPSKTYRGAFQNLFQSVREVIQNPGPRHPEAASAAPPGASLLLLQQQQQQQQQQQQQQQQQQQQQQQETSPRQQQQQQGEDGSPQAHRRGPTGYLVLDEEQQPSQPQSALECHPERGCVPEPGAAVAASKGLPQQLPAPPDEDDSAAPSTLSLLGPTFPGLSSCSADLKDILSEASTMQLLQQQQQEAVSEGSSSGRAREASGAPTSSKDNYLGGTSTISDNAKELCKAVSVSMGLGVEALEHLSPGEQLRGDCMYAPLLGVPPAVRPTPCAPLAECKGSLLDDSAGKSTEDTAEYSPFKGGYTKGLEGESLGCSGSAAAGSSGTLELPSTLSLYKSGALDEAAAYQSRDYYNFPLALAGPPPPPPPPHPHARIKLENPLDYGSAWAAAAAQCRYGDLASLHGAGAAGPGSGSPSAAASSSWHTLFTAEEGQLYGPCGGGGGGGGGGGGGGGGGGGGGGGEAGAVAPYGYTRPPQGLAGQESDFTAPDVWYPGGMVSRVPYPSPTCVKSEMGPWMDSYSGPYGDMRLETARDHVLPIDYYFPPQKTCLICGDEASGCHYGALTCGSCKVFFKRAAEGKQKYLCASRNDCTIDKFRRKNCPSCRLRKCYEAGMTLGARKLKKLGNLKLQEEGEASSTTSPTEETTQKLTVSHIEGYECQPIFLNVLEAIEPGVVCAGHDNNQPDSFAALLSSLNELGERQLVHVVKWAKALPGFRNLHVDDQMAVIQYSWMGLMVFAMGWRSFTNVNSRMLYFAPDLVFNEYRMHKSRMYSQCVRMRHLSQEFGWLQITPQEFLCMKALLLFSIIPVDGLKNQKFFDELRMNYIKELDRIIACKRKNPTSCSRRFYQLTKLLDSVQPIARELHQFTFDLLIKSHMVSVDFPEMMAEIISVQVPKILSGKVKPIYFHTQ

C[C@@H](N)[C@@H](O)c1ccccc1
inactive: [1] | [2] | [3] | [4] | [5] | [6] | [7] | [8] | [9] | [10] | [11] | [12] | [13] | [14] | [15] | [16]

O=C(Cl)c1ccccc1
inactive: [1] | [17] | [3] | [4] | [5] | [6] | [7] | [8] | [9] | [10] | [11] | [12] | [18] | [19] | [14] | [16]

CC(C)[N+](C)(CCC(C(N)=O)(c1ccccc1)c1ccccc1)C(C)C
inactive: [1] | [2] | [3] | [4] | [5] | [6] | [7] | [8] | [9] | [10] | [11] | [12] | [18] | [13] | [14] | [15] | [16]

CCC1(c2ccccc2)CCC(=O)NC1=O (configuration not stated)
inactive: [1] | [2] | [3] | [4] | [5] | [6] | [7] | [8] | [9] | [10] | [11] | [12] | [20] | [18] | [13] | [19] | [14] | [15] | [16]

O=C(O)C(Cl)Br (configuration not stated)
inactive: [1] | [17] | [3] | [4] | [5] | [7] | [9] | [11] | [12] | [19] | [14] | [15] | [16]

CCC(C(N)=O)N1CCCC1=O (configuration not stated)
inactive: [1] | [17] | [3] | [4] | [5] | [6] | [7] | [9] | [11] | [12] | [18] | [13] | [19] | [14] | [15] | [16]

COC[C@@H](NC(C)=O)C(=O)NCc1ccccc1
inactive: [1] | [2] | [4] | [5] | [6] | [7] | [8] | [9] | [11] | [12] | [20] | [19] | [14] | [15] | [16]
